Growth inhibition data for eight compounds are collected here from PubChem BioAssay (NCI).

The assay is described as follows: NCI Yeast Anticancer Drug Screen. Data for the rad52 strain (AID 147).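 Note: 0% = growth of vehicle-treated control cultures.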 Conditions: S. cerevisiae rad52 mutant growth inhibition, active compounds read high. The method, then: Growth inhibition of yeast strains with defined genetic alterations is measured as a screen for potential anti-cancer activity. Selected strains with alterations in DNA damage repair or cell cycle control were exposed to compounds and growth inhibition was measured relative to vehicle treated controls. The strain used in this assay is rad52

Compounds without any hit were thinned out: in the full panel of roughly 79,000, 15% have a hit. Unmarked numbers belong to inactive results. Active and inactive are the calls of the source. Cut-off read from the data, not from the text of the source: active = growth inhibition above about 70%; inactive = the rest.

`O=C(O)c1c2ccc(Cl)cc2nc2[nH]c(=O)[nH]c(=O)c12`: the growth inhibition (at 1.2 µM) is -38%; the growth inhibition (at 3.7 µM) is -34%; the growth inhibition (at 11.0 µM) was -25%; the growth inhibition (at 33.0 µM) is -30%; the growth inhibition (at 100.0 µM) was -13%.

With `N#[N+]c1c([O-])c2ccccc2c2ccccc12`, the growth inhibition is, setting by setting: (at 1.2 µM) 13%; (at 3.7 µM) 23%; (at 11.0 µM) 82% (active); (at 33.0 µM) 97% (active); (at 100.0 µM) 97% (active).

Turning to `CSc1nc(-c2ccccc2)nc(=[N+]2CCOCC2)s1`, the growth inhibition is 17% (at 1.2 µM); 52% (at 3.7 µM); 83% (active) (at 11.0 µM); 97% (active) (at 33.0 µM); 98% (active) (at 100.0 µM).

`O=C1C(CCSc2ccccc2)C(=O)N(c2ccccc2)C1c1ccccc1` (stereo not given): the growth inhibition runs as follows: (at 1.2 µM) 23%; (at 3.7 µM) 24%; (at 11.0 µM) 49%; (at 33.0 µM) 96% (active); (at 100.0 µM) 89% (active).

Turning to `CCC1(O)C(=O)OCc2c1cc1n(c2=O)Cc2cc3c(N)cccc3nc2-1` (stereo not given), the growth inhibition is -21% (at 1.2 µM); 31% (at 3.7 µM); 53% (at 11.0 µM); 57% (at 33.0 µM); 54% (at 100.0 µM).

Consider `O=C1C(/C=C/c2ccc(Cl)cc2)=NNC2N1N=C1NC(=O)C3(NN12)c1ccccc1-c1ccccc13` (stereo not given), for which the growth inhibition was -2% (at 1.2 µM); -2% (at 3.7 µM); -1% (at 11.0 µM); -3% (at 33.0 µM); 10% (at 100.0 µM).

For the compound `COC(=O)C1=C(C(=O)OC)CC(n2nnc(C(=O)OC)c2C(=O)OC)=CC1`, the growth inhibition is -1% (at 1.2 µM); 1% (at 3.7 µM); 2% (at 11.0 µM); 0% (at 33.0 µM); -2% (at 100.0 µM).

With `CC(C)OC(=O)NNc1cc(Cl)ccc1Cl`, the growth inhibition (at 1.2 µM) was 0%; the growth inhibition (at 3.7 µM) was 18%; the growth inhibition (at 11.0 µM) was 41%; the growth inhibition (at 33.0 µM) was 38%; the growth inhibition (at 100.0 µM) was 66%.
